Screens deposited in PubChem BioAssay by National Center for Advancing Translational Sciences (NCATS).
IMPase Li inh: qHTS Assay for Identifying the Cell-Membrane Permeable IMPase Inhibitors: Potentiation with Lithium. CHO-M1 cells, IP1 TR-FRET (IP-One), carbachol + lithium. Potency, µM (highest dose often 59.4 µM), inactives show top-dose activity, negative = IMPase inhibition, most hits filed as inhibitors. 210,000 compounds, 0.35% hits. AID 1457, 2008;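 further: IP1 builds up when IMPase is blocked and the TR-FRET signal falls; potency means the concentration at half of the fitted maximal effect; plate controls were basal vehicle for no effect and high inhibitor control for full effect; nearly all actives have a fitted effect of over 50% in size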
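CHO cells stably expressing M1 receptor (2000/well, cultured 16–30 h) treated 30 min at 37C with compound plus low lithium. Cytosolic IP1 by TR-FRET (665/620 ratio and 620 channel) after 10 min lysis; AC50 by Hill fit.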
ALDH1A1 block: qHTS Assay for Inhibitors of Aldehyde Dehydrogenase 1 (ALDH1A1) | Potency, µM (series often up to 75.3 µM), without a hit: top-dose activity, negative = inhibition, usual class: inhibitors | Purified ALDH1A1, NADH fluorescence, propionaldehyde substrate | 220,000 compounds, 7.3% hits; active means well fitted inhibition curve with a large enough effect, not every such curve was filed as active; inconclusive means small, poorly fitted or top-dose-only effect, or another doubt; inactive means no such curve, though single readings can be large or run the other way;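 further: potency means the concentration at half of the fitted maximal effect; plate controls were no enzyme wells and a reference inhibitor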
Target sequence (P00352 whole entry, looked up): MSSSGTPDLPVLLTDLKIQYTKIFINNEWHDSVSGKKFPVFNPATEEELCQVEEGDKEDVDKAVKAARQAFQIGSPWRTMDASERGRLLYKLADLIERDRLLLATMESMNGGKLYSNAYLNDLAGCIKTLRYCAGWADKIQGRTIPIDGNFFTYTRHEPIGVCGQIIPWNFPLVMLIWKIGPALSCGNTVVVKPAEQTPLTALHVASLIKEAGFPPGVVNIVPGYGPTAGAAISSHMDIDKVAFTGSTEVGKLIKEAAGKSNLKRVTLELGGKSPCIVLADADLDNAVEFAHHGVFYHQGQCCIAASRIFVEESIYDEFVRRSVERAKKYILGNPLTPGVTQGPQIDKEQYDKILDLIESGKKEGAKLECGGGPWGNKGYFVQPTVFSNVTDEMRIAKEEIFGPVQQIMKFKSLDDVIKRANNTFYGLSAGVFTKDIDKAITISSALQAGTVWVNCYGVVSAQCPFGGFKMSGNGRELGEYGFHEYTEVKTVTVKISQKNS
HTT ATP protect: qHTS Multiplex Assay to Identify Dual Action Probes in a Cell Model of Huntington: Cytoprotection (ATP). PC12 HTT-Q103 induced, cytoprotection, ATP luminescence, 40 h. Potency, µM (series often up to 56.4 µM), for inactives: cytoprotection (ATP increase), usual class: activators. 230,000 compounds, 0.14% hits. AID 1471, 2008; further: potency means the concentration at half of the fitted maximal effect; % of control where 0% means no effect; nearly all actives have a fitted effect of over 45% in size
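PC12 cells with ecdysone-inducible HTT exon 1 Q103-GFP, induced with 100 nM tebufenozide and co-treated with library compounds in a dose series (1536-well, 1500 cells/well). Cytoprotection read as ATP content by ATPlite luminescence.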
HTT aggregate: qHTS Multiplex Assay to Identify Dual Action Probes in a Cell Model of Huntington: Aggregate Formation (GFP); PC12 HttQ103-GFP aggregates, Acumen cytometry, 40 h; AID 1688, 2009; Potency, µM (series often up to 46.1 µM), for the others: top-dose activity change, negative = inhibition, hits mostly inhibitors; 220,000 compounds, 1.1% hits; further: potency means the concentration at half of the fitted maximal effect; on the % scale 0 is the no-effect control and ±100 the full control effect; nearly all actives have a fitted effect of over 60% in size
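Using laser scanning cytometry, GFP-positive aggregates were counted after lysis of PC12 cells induced with 100 nM tebufenozide to express HTT exon 1 Q103–GFP. Compounds were tested in titration.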
IMPase inh: qHTS Assay for Identifying the Cell-Membrane Permeable IMPase Inhibitors. Inositol monophosphatase 1 (Rattus norvegicus), P97697. AID 901, 2007. inhibition (IP1 accumulation), % at 46.1 µM. CHO-M1 cells, IP1 accumulation, HTRF TR-FRET ratio. 120,000 tested, under 10 active; active means well fitted curve in the direction sought with a large enough effect in the signal ratio, not every such curve was filed as active; inconclusive means small, poorly fitted or top-dose-only effect, or a change in a side signal; inactive means no such curve, though single readings can be large or run the other way; the % refers to the signal ratio;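 further: cells stimulated with carbachol in lithium chloride buffer; plate controls were DMSO basal wells for no effect and reference inhibitor wells for full effect; higher means more IMPase inhibition seen as more IP1 and lower FRET ratio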
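Carbachol-driven Gq signalling in CHO-M1 cells (2000/well) generates IP1. Compounds that block IMPase raise IP1 and so reduce the FRET signal from Eu-anti-IP1 and d2-IP1 after a 10 min room-temperature lysis.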
HPGD inh: qHTS Assay for Inhibitors of HPGD (15-Hydroxyprostaglandin Dehydrogenase); 15-hydroxyprostaglandin dehydrogenase [NAD(+)] (Homo sapiens), P15428; Potency, µM, inactives show at the top dose activity change, negative = inhibition, usual class: inhibitors; 150,000 compounds, 4.3% hits; purified HPGD, NADH fluorescence kinetic, PGE2 substrate; active means well fitted inhibition curve with a large enough effect, not every such curve was filed as active; inconclusive means small, poorly fitted or top-dose-only effect, or another doubt; inactive means no such curve, though single readings can be large or run the other way; further: potency means the concentration at half of the fitted maximal effect; on the % scale 0 is the no-effect control and ±100 the full control effect
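20 nM HPGD preincubated 15 min at room temperature with compound in 50 mM Tris-HCl pH 8, 0.01% Tween 20. Started with 1 mM NAD+ and 30 uM prostaglandin E2; NADH fluorescence (360/450 nm) read 5 times over 30-s intervals, last minus first.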
* marks the source's active call; other numbers are inactive results; ? = inconclusive; · = not tested or not shown; [ ] = another dose, or the depositor's remark. Only some compounds are listed: those with a hit (about 9.4% of all), similar ones and a draw of the others. Unless noted, the call rests on the fitted dose curve; in most records, active means well fitted curve in the direction sought with a large enough effect; inconclusive means small, poorly fitted or top-dose-only effect, or another doubt; inactive means no such curve, though single readings can be large; an effect the other way counts as inactive or inconclusive.

SMILES	IMPase Li inh	ALDH1A1 block	HTT ATP protect	HTT aggregate	IMPase inh	HPGD inh
CCN1C(=O)[C@H]2[C@H]3[C@H](O)[C@H](O)C/C(=N/O[C@@H]4O[C@@H](COC(C)=O)[C@@H](OC(C)=O)[C@@H](OC(C)=O)[C@H]4OC(C)=O)[C@H]3CC[C@@H]2C1=O	·	-0.1%[13.5 µM]	-5.3%[10 µM]	·	·	·
CNC(=O)CSCc1c(F)cccc1Cl	-2.2%	0.0%	-5.9%[10 µM]	17.5%	·	5.4%
CCOc1cccc(C(=O)NC(=S)Nc2ccccc2)c1	8.7%	17.8µM*	1.2%[10 µM]	23.9%	·	-19.6%
O=C(CSc1nnc(CN2CCOCC2)n1-c1ccccc1)N1CCc2ccccc21	-7.9%[38.3 µM]	7.94µM*	10.1%	-2.3%	28.3	-0.5%
N#Cc1cc2c(nc1SCc1ccccc1)CCC2	?	?	-9.1%[10 µM]	5.8%	2.5[0.369 µM]	-1.6%
CCOC(=O)c1c(C)[nH]c(C)c1C(=O)CSc1nc2ccccc2c(=O)n1-c1ccc(CC)cc1	5.8%	?	-1.9%[10 µM]	?	·	-7.5%
COc1ccc(S(=O)(=O)N2CCCN(CC(=O)C(C)(C)C)CC2)cc1	-6.8%[38.3 µM]	20µM*	-11.7%	4.8%	2.3	-10.8%
CC(c1ncncc1F)[C@](O)(Cn1cncn1)c1ccc(F)cc1F (stereo partly drawn)	·	·	-68.5%	14.5%	·	·
O=C(c1ccco1)N1CCN(C(=O)c2cc(-c3ccncc3)nc3ccc(Br)cc23)CC1	·	·	-3.9%	·	·	·
CC(C)NS(=O)(=O)c1ccc(NC(=S)NC(=O)c2cccc([N+](=O)[O-])c2)cc1	9.1%	8.91µM*	-9.5%[10 µM]	12.1%	·	?
O=C(Nc1ccccc1)N1CCn2c1nc1ccccc12	23.7%[38.3 µM]	-1.2%	-8.1%	6.6%	-7.8	-6.2%
CC(C)(C)n1nc2c(c1NC(=O)c1ccc(S(=O)(=O)N3CCCCC3)cc1)CS(=O)C2 (stereo not drawn)	0.3%[38.3 µM]	25.1µM*	7.9%	-2.4%	-0.5	-0.9%
COc1ccc(C(=O)OC(C)C(=O)Nc2cc(C(F)(F)F)ccc2Cl)c(OC)c1OC (stereo not drawn)	13.1%	10.0%	-1.5%[10 µM]	-2.6%	5.4	25.1µM*
O=C(CSc1nnnn1Cc1ccccc1)Nc1ccc2c(c1)OCCO2	-34.6%[38.3 µM]	8.91µM*	20.2%	1.6%	2.3[9.22 µM]	-14.0%
Cc1ccc(Cl)cc1NC1=C/C(=N\S(=O)(=O)c2cccs2)c2ccccc2C1=O	37.0%[38.3 µM]	?	-95.8%[10 µM]	1.58µM*	-2.1	-15.6%
COC(=O)c1ccc2c(=O)n(CCO)c(=S)[nH]c2c1	12.3%[38.3 µM]	-11.0%	5.8%[0.074 µM]	16.2%	2.7	-11.9%
NC(N)=NC[C@@H]1CCCCCCN1	-2.1%	13.4%[13.5 µM]	-10.7%[10 µM]	·	·	-9.6%
CCNC(=S)N/N=C1\C(=O)c2cccc3cccc1c23	21.1%[38.3 µM]	10µM*	36.3%	18.9%	1.1	-14.8%
Cc1ccc(S(=O)(=O)Nc2cc(C)nn2-c2ccccc2)cc1	-12.6%[38.3 µM]	25.1µM*	5.1%	6.3%	0.8	-6.8%
c1cncc(CNc2ncncc2-c2ccoc2)c1	1.6%	?	-29.1%	·	·	·
CCOC(=O)c1cnc2c(OC)cccc2c1Nc1cccc(O)c1	·	·	·	·	-0.8	·
CC(C)C[C@H](N)CSSC[C@@H](N)CC(C)C	6.9%	1.9%	-26.1%[1.9 µM]	·	10.2	-3.2%
